According to PubChem BioAssay (NCATS):
Several values for one entry are separate records, joined by “and”; a condition that tells them apart may be missing. Equal values may be shown once. Records with an inconclusive call do not appear. Activity calls are given as the source filed them. Unless noted, the rule behind the calls is not given here.

Columns and labels:
[1] = qHTS Assay for Identifying Gametocytocidal Compounds (AID 743244; active = well fitted curve in the direction sought with a large enough effect; an effect the other way counts as inactive or inconclusive; note: potency is the fitted concentration of half-maximal effect;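 for max response: % is set by controls: 0 for no effect and ±100 for the full control effect; actives lower the fluorescent signal which means gametocytes are killed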); conditions: P. falciparum 3D7 stage III-V gametocytes, alamarBlue, 72 h; max response: stronger effect = lower value
How it was run: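 3D7 gametocytes, stages III–V, 20,000/well; cpd 72 h, 37 °C/5% CO2; + alamarBlue 24 h; fluor. Ex 525/Em 598.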

[2] = qHTS profiling for inhibitors of Plasmodium falciparum (DD2) proliferation (AID 743323); conditions: lower = more inhibition; at 28.7 µM (top of the series) unless noted
How it was run: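 1536-well qHTS; infected RBCs 0.3% parasitemia/2.5% Hct final; cpd 72 h 37 C 5% CO2; lysis buffer + SYBR Green I, o/n RT dark; FI 485/535; norm. to 0.29 uM artemisinin and DMSO, plate-stack corrected.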

[3] = qHTS profiling for inhibitors of Plasmodium falciparum (HB3) proliferation (AID 743324; active = well fitted curve in the direction sought with a large enough effect; an effect the other way counts as inactive or inconclusive;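 note: 100% = DMSO vehicle wells and 0% = artemisinin-treated control wells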); conditions: Plasmodium falciparum HB3 blood-stage proliferation; at 28.7 µM (top of the series) unless noted
How it was run: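 P. falciparum HB3 grown in erythrocytes (0.3% parasitemia, 2.5% hematocrit final) with compound for 72 h at 37 C, 5% CO2. Parasite DNA detected by SYBR Green after saponin/triton lysis overnight; normalized to 0.29 uM artemisinin and DMSO.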

[4] = qHTS profiling of the MIPE4 collection as inhibitors of Plasmodium falciparum (3D7) proliferation (AID 743344);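 note: scaled between DMSO vehicle wells and 0.29 µM artemisinin as full inhibition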; conditions: P. falciparum 3D7 in erythrocytes, SYBR Green DNA fluorescence, 72 h; at 28.5 µM (top of the series) unless noted
How it was run: (§1)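 Erythrocytes infected with P. falciparum (0.3% parasitemia, 2.5% hematocrit) incubated with compounds 72 h at 37 C, 5% CO2. Lysis with saponin/Triton buffer containing SYBR Green I, overnight at room temperature in the dark; DNA fluorescence (485/535 nm) normalised to 0.29 uM artemisinin and DMSO.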

[5] = qHTS profiling of the MIPE4 collection as inhibitors of Plasmodium falciparum (DD2) proliferation (AID 743345); conditions: P. falciparum Dd2 in erythrocytes, SYBR Green DNA, 72 h; at 28.5 µM (top of the series) unless noted
How it was run: as §1

[6] = qHTS profiling of the MIPE4 collection as inhibitors of Plasmodium falciparum (DD2) proliferation (Rep 2) (AID 743346); conditions: P. falciparum Dd2 in erythrocytes, SYBR Green DNA, 72 h; at 28.5 µM (top of the series) unless noted
How it was run: as §1

[7] = qHTS profiling of the MIPE4 collection as inhibitors of Plasmodium falciparum (HB3) proliferation (AID 743347);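 note: plate controls were DMSO vehicle wells for no effect and artemisinin wells for full effect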; conditions: P. falciparum HB3 in erythrocytes, SYBR Green DNA, 72 h; at 28.5 µM (top of the series) unless noted
How it was run: as §1

[8] = qHTS profiling for inhibitors of Plasmodium falciparum (3D7) proliferation (AID 743322);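 note: infected erythrocytes exposed to compound for 72 h before lysis; 100% = DMSO vehicle wells and 0% = 0.29 µM artemisinin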; conditions: P. falciparum 3D7 proliferation; at 28.7 µM (top of the series) unless noted
How it was run: as §1

| SMILES | max response [1] | activity, percent of control [2] | remaining proliferation (% of control), lower = more inhibition [3] | parasite growth, % of DMSO control [4] | parasite growth remaining, % of DMSO control (lower = more inhibition) [5] | parasite growth, % of control (lower = inhibition) [6] | growth, % of control [7] | remaining parasite growth % (stronger effect = lower value) [8] [%] | Potency [1] |
| --- | --- | --- | --- | --- | --- | --- | --- | --- | --- |
| Cc1cc(SCc2sc(-c3ccc(C(F)(F)F)cc3)nc2C)ccc1OCC(=O)O | 25.7% (inactive) | 99.9% and 82.6% | 77.3% and 39.3% | 64.2% | 96.2% | 50.7% | 96.6% | – | – |
| O=C(O)CCc1ccc(NCc2cccc(Oc3ccccc3)c2)cc1 | 20.3% (inactive) | 102% | 98.6% | 93.6% | 87.8% | 210% | 76.8% | – | – |
| CN(C(=O)c1ccc(F)cc1C(F)(F)F)C1CCN(c2nnc(-c3ccnn3C)c3ccccc23)CC1 | 1.04% (inactive) | 71.6% | – | 16.1% | 61.1% | 45.1% | 21.1% | 59.4 | – |
| CCCCCCCc1ccc(CCc2cccc(O)c2C(=O)O)cc1 | 25.6% (inactive) | 88.3% | 58.6% | 68.8% | 99.9% | 66.9% | 81.6% | – | – |
| CC(C=CC1=C(C)CCCC1(C)C)=CC=CC(C)=CC(=O)O | – | – | – | 76.8% and 52.8% | 85.9% and 87.9% | 81.2% and 51.5% | 106% and 85.5% | – | – |
| COCC(=O)NCC=Cc1ccc2ncnc(Nc3ccc(Oc4ccc(C)nc4)c(C)c3)c2c1 | -4.65% (inactive) | 24.1% | 7.14% | 15.6% | 70.2% | 29.4% | 9.14% | – | – |
| CCn1c(-c2nonc2N)nc2c(C#CC(C)(C)O)ncc(OC[C@H]3CCCNC3)c21 | – | 2.74% | 2.14% | – | 11.8% | 13.9% | 3.2% | 5.66 | 23.5 µM (active) |
| CCOc1ccc(Cc2cc([C@@H]3O[C@H](CO)[C@@H](O)[C@H](O)[C@@H]3O)ccc2Cl)cc1 | 10.7% (inactive) | 101% | 112% | – | 104% | 103% | 505% | – | – |
| CN[C@@H](C)C(=O)N[C@H]1CCCC[C@H]2CC[C@@H](C(=O)N[C@@H](c3ccccc3)c3cn(CCCCc4ccc(CCCCn5cc([C@@H](NC(=O)[C@@H]6CC[C@@H]7CCCC[C@H](NC(=O)[C@H](C)NC)C(=O)N76)c6ccccc6)nn5)cc4)nn3)N2C1=O | – | 0.253% | -1.02% | 5.44% | – | 9.02% | 3.6% | -0.81 | – |
| Nc1cccc(S(=O)(=O)N2CCCN(S(=O)(=O)c3ccc4c(c3)OCCO4)CC2)c1 | 3.74% (inactive) | 101% | 70.3% | 257% | 102% | 120% | 586% | – | – |
| Cc1n[nH]c(C)c1Cc1sc2c(c1C(=O)N1C[C@H](O)CO1)c(=O)n(C)c(=O)n2CC(C)C | 4.91% (inactive) | 99.9% | 81.9% | – | – | 86.3% | 145% | 111 | – |
| CCN(c1ccccc1)c1cc(NC)[n+](C)c(C)n1 | – | 73.7% | 38.1% | – | 94.6% | 58.7% | 85.9% | 76.6 | – |
| Cc1cc([C@@H](C)Nc2ccccc2C(=O)O)c2nc(N3CCOCC3)cc(=O)n2c1 | -4.48% (inactive) | 29.8% | 31.4% | 5.01% [at 57.5 µM] | – | 7.39% [at 57.5 µM] | 3.82% [at 57.5 µM] | – | – |
| Cc1cccc(-c2nn(C(=S)Nc3ccccc3)cc2-c2ccnc3ccccc23)n1 | – | 87.9% | 79.6% | – | 86.3% | 66.8% | 99.5% | 91.2 | – |
| CCOC(=O)C1=C[C@@]2(CC)CCCN3CCc4c(n1c1ccccc41)[C@H]32 | -2.64% (inactive) | 56.5% [at 18.4 µM] | 25.8% [at 18.4 µM] | – | – | – | – | – | – |
| O=C(Nc1cccnc1)N1CCC(Cc2cccc(Oc3ccc(C(F)(F)F)cn3)c2)CC1 | -7.98% (inactive) | 24.9% | 4.06% | 14.7% | 52.2% | 21% | 5.3% | – | – |
| CC(C)(C)OC(=O)CN(Cc1ccc(Cl)cc1)Cc1ccc([N+](=O)[O-])s1 | – | 3.12% | -1.32% | 99.5% | 19.7% | 26.7% | 51.3% | 2.82 | – |

| SMILES | max response [1] | activity, percent of control [2] | remaining proliferation (% of control), lower = more inhibition [3] | parasite growth, % of DMSO control [4] | parasite growth remaining, % of DMSO control (lower = more inhibition) [5] | parasite growth, % of control (lower = inhibition) [6] | growth, % of control [7] | remaining parasite growth % (stronger effect = lower value) [8] [%] | Potency [1] |
| --- | --- | --- | --- | --- | --- | --- | --- | --- | --- |
| Cc1cnc(Nc2ccc(OCCN3CCCC3)cc2)nc1Nc1cccc(S(=O)(=O)NC(C)(C)C)c1 | – | 52.4% | 1.48% | 6.36% | 25.8% | 11% | 2.63% | 1.03 | – |
| CC1(C)Cc2c(-c3ccccc3)c(-c3ccc(Cl)cc3)c(CC(=O)O)n2C1 | 1.94% (inactive) | 13.4% | 7.77% | 61% | 90.7% | 63.6% | 82.7% | – | – |
| COc1cccc2cc(-c3nc(C4CCC(C(=O)O)CC4)n4ncnc(N)c34)[nH]c12 (stereo not drawn) | -10.8% (inactive) | 53.2% | – | 13.9% | 16.6% | 28.6% | 9.36% | 64.8 | – |
| O=C1CCCC2=C1C(c1[nH]ncc1Cl)N=C(Nc1nc3ccccc3o1)N2 (stereo not drawn) | 6.89% (inactive) | 105% | 114% | 20.6% | 10.9% | 8.08% | 55.2% | – | – |
| NC(=O)C1CCCc2c1[nH]c1ccc(Cl)cc21 (stereo not drawn) | 9.85% (inactive) | 94.6% | 95% | – | 112% | 145% | 106% | 100 | – |
| NC(=O)c1ccc(-c2nc(-c3ccc4c(c3)OCO4)c(-c3ccccn3)[nH]2)cc1 | – | 88.1% | 71.6% | 42.9% | 55.7% | 32.2% | 18.7% | 82.3 | – |
| COc1ccc(CC2=NN3C([C@@H](CCc4ccccc4)[C@@H](C)O)=NC(C)C3C(=O)N2)cc1OC (stereo partly drawn) | -6.02% (inactive) | 64.6% | 17.1% | 87.2% | 99.9% | 46.9% | 82% | – | – |
| CN([C@@H](Cc1ccc(OS(=O)(=O)c2cccc3cnccc23)cc1)C(=O)N1CCN(c2ccccc2)CC1)S(=O)(=O)c1cccc2cnccc12 | – | 0.806% and 0.455% | -0.274% and -0.52% | – | – | 12.9% | 4.99% | – | 18.7 µM (active) |
| CNC(=O)c1ccc(C)c(-n2c(C)cc(OCc3ccc(F)cc3F)c(Br)c2=O)c1 | 32.9% (inactive) | 80.8% | 52.2% | 42% | 84.9% | 50.9% | 93.8% | – | – |
| CCOc1cc(N2CCC(O)CC2)ccc1Nc1ncc2c(n1)N(C)c1ccccc1C(=O)N2C | – | 1.46% | -0.346% | 4.46% | – | 5.98% | 5.43% | – | – |
| CCN(CC)CCCC(C)Nc1nc(C)cc(Nc2ccc3nc(C)cc(N)c3c2)n1 (stereo not drawn) | – | 17.1% | – | 25% | 21.1% | 14.4% | 20% | 29.9 | – |
| CC(C)(N)C(=O)N[C@H](COCc1ccccc1)C(=O)N1CCC2(CC1)CN(S(C)(=O)=O)c1ccccc12 | – | 10.9% | 1.31% | – | 10.9% | 7.19% | 26.2% | 88.9 | – |
| O=C1[C@H](Cc2ccc(O)cc2)N2C(=O)CCN(C(=O)NCc3ccccc3)[C@H]2CN1Cc1cccc2ccccc12 | -13% (inactive) | 43.6% | -0.183% | – | 56% | 40.6% | 12.1% | – | – |
| COc1ccc(-c2ccc3c(N4CCOCC4)nc(N4C[C@@H](C)O[C@@H](C)C4)nc3n2)cc1CO | – | 25.3% | 18.1% | 6.12% | 15.1% | 17.2% | 5.91% | – | – |
| COc1cc(Oc2ccnc3cc(OC)c(OC)cc23)ccc1NC(=O)NC(C)c1nccs1 (stereo not drawn) | 6.55% (inactive) | 56.8% | 16.5% | 22.7% | 85.4% | 40.3% | 71.5% | – | – |
| Nc1nc2[nH]cc(CCc3ccc(C(=O)N[C@@H](CCC(=O)O)C(=O)O)cc3)c2c(=O)[nH]1 | 97.2% (inactive) and -5.73% (inactive) | 10.6% | 4.66% | – | 48.3% | 26.3% | 139% | – | – |
| COc1ccc([C@@H]2CC(=O)c3c(O)cc(O[C@@H]4O[C@H](CO[C@@H]5O[C@@H](C)[C@H](O)[C@@H](O)[C@@H]5O)[C@@H](O)[C@H](O)[C@@H]4O)cc3O2)cc1O | – | – | – | 83.3% and 61.8% | 90.3% and 85.6% | 120% and 81.3% | 92% and 93.5% | – | – |
